tim10-1 inh: growth inhibitors of tim10-1 mutant yeast; S. cerevisiae tim10-1 ts strain growth, BacTiter-Glo, 24 h; inhibition, % at 20 µM; AID 463190; actives 2.2% (n = 330,000);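 active = inhibition of at least 40%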;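 note: mutant grown at 25 °C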
SKKanGAS inh: inhibitors of SKKanGAS S. pyogenes growth in kanamycin (SK-promoter or general growth effect); BacTiter-Glo, 6 h; inhibition, % at 7.5 µM; actives 1.3% (n = 300,000);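 active = mean replicate score, as percent of positive control median, at least 50; inconclusive = mean below 50 but one replicate at or above 50; inactive = mean and every replicate below 50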;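 note: strain carries kanamycin resistance gene driven by streptokinase promoter and grows in 40 µg/ml kanamycin; loss of luminescence reflects streptokinase promoter inhibition or plain growth inhibition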
TIM10 inh: growth inhibitors of TIM10 yeast strain; inhibition, % at 10 µM; actives 1.4% (n = 330,000); S. cerevisiae TIM10 strain growth, BacTiter-Glo luminescence, 24 h;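 active = inhibition of 40% or more at the single tested concentration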;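 note: wild-type TIM10 isogenic control strain grown at permissive 25 °C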
tim23-1 inh: tim23-1 yeast growth inhibition. inhibition, % at 20 µM. actives 1.3% (n = 330,000). S. cerevisiae tim23-1 growth, BacTiter-Glo luminescence, 24 h;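 active = growth inhibition of the mutant yeast at or above 50%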;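 note: temperature-sensitive mutant grown at 25 °C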
PfHsp90 yeast 2: reduces growth (ATP signal) of yeast expressing P. falciparum Hsp90. S. cerevisiae expressing PfHsp90, BacTiter-Glo ATP, 48 h; yeast lacking PDR1 and PDR3 efflux regulators. AID 504621. actives 0.32% (n = 310,000). inhibition, % at 9.4 µM;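 active = every replicate shows inhibition above about 80%, whatever the replicate mean, limit read from the data; inconclusive = mean inhibition reaches the set limit but some replicate falls short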
Calb FLC: C. albicans growth modulation with fluconazole. C. albicans CaCi-2 (fluconazole-resistant clinical isolate) + fluconazole, Alamar Blue growth, 48 h. growth inhibition, % (concentration not given with the values). actives 0.57% (n = 300,000). AID 1979;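 active = growth inhibition above about 58% in most replicates, limit read from the data, passing the limit was not always enough; inconclusive = exactly half the replicates above a set limit; inactive = most replicates below a set limit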;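 note: all wells also contain fluconazole at 8 µg/ml as a sub-toxic cotreatment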
tim10 confirm: TIM10 yeast growth inhibition, confirmed; actives 63% (n = 4,600); S. cerevisiae tim10 strain growth, BacTiter-Glo luminescence, 24 h; shares compounds with TIM10 inh; inhibition, % at 10 µM; AID 463215;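 active = inhibition of yeast growth at or above a set limit in either of two replicates at 10 µM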; note: this counterscreen used the strain with wild-type TIM10
tim23-1 confirm: tim23-1 yeast growth inhibition, confirmed | shares compounds with tim23-1 inh | S. cerevisiae tim23-1 growth, BacTiter-Glo luminescence, 24 h | inhibition, % at 20 µM | actives 83% (n = 4,400) | AID 463218;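 active = inhibition above about 39% in either of two replicate wells at 20 µM, limit read from the data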;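 note: temperature-sensitive tim23-1 mutant grown at 25 °C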
Hits are given with their value; - = inactive; ? = inconclusive; . = no result given; + = active, no number. The list is not random: actives were taken first. Their share in the collection is about 4.7%.

SMILES	tim10-1 inh	SKKanGAS inh	TIM10 inh	tim23-1 inh	PfHsp90 yeast 2	Calb FLC	tim10 confirm	tim23-1 confirm
CCN/N=C(\Cc1nc2ccccc2[nH]1)c1ccccc1	-	-	-	-	-	-	.	.
Cc1cccc(/C(N)=N/OC(=O)c2ccc(Cl)cc2Cl)c1	-	-	86	66	-	-	88	40
O=Cc1cn(-c2ccccc2)nc1-c1ccccc1	-	-	58	68	-	-	64	69
Cc1c(OC(C)C(=O)NCCCn2ccnc2)ccc2c3c(c(=O)oc12)CCC3 (stereo not drawn)	-	-	-	-	-	-	.	.
CC(=O)Nc1sc2c(c1-c1nc3ccccc3s1)CCN(C(C)C)C2	-	.	66	54	-	.	63	60
COc1cccc(/C=N/NC(=O)c2cnccn2)c1O	-	-	95.2	-	-	-	-	.
CCOC(=O)c1cnc2c(C)c(Cl)ccc2c1NCCCN1CCOCC1	-	-	65	51	-	-	60	41
CN1C(=S)N(c2cccnc2)C(=O)/C1=C\c1ccc(C(C)(C)C)cc1	-	-	55	55	?	-	56	46
COc1ccc(C2=NOC(Cn3nc(-c4ccccc4C)cc3C(=O)O)C2)cc1 (stereo not drawn)	-	.	-	-	.	.	.	.
COc1cc(C(=O)ON=C2C3CC4CC(C3)CC2C4)cc(OC)c1OC	-	-	82	50	-	-	84	60
CCOC(=O)c1sc(NC(=O)c2ccccc2)cc1C	-	-	50	64	-	-	32	72
CCOC(=O)c1cnn(-c2nc(-c3ccc(F)cc3)cs2)c1C(F)(F)F	-	-	45	-	-	-	-	.
C[C@@H]1CC2OC(=O)[C@@]3(C)C(=O)CC[C@@](C)(C23)[C@@]1(O)CCc1ccoc1 (stereo partly drawn)	-	-	-	-	-	-	.	.
O=C(Nc1nc2ccccc2s1)C1c2ccccc2Oc2ccccc21	-	-	45	51	-	-	46	58
CCC(C)n1c(SCC(=O)Nc2cc(C(C)(C)C)nn2-c2ccccc2)nc2ccccc2c1=O (stereo not drawn)	-	-	40.7	-	-	-	-	.
CCc1ccn2cc(-c3cc(-c4ccccc4)no3)nc2c1	-	-	62	61	-	-	56	81
CCOC(=O)N1CCC(N2Cc3cccc(C(=O)Nc4ccc(N(CC)CC)cc4C)c3C2=O)CC1	-	-	-	-	-	-	.	.
N#CC1=C(c2ccccc2)/C(=C/c2ccccc2)OC1=O	-	57	44	61	-	?	52	59
Cn1cc(/C=N/NC(=O)COc2ccccc2[N+](=O)[O-])c2ccccc21	-	-	-	-	-	-	.	.
N/C(=N\OC(=O)c1cc(Cl)ccc1Cl)c1ccccn1	-	-	58	66	-	-	44	57
Cn1c(N)c(-c2ccccc2)c2ccc([N+](=O)[O-])cc2c1=O	-	-	-	-	-	-	.	.
N#Cc1nc(NCC(F)F)nc(Nc2cc(F)cc(F)c2)n1	-	.	42	69	-	.	50	65
COc1ccccc1N=c1oc2cc(O)ccc2cc1C(=O)NCC1CCCO1 (stereo not drawn)	-	-	-	-	.	-	.	.
O=C(CSc1nnc(CNC(=O)c2c(F)cccc2F)o1)NCc1ccc(F)cc1	-	-	-	-	-	-	.	.
CC(C)c1ccc(NC(=O)Cc2cn(C)c3ccccc23)cc1	-	-	47.1	-	-	114.1	31.6	.
SMILES	tim10-1 inh	SKKanGAS inh	TIM10 inh	tim23-1 inh	PfHsp90 yeast 2	Calb FLC	tim10 confirm	tim23-1 confirm
Cc1cccc2cc(/C=C/C(=O)c3ccco3)c(Cl)nc12	-	-	43	50	.	-	-	52
N#C/C(=C/c1cccc(O)c1)C(=O)NCc1ccc(Cl)cc1	-	-	71	77	-	-	77	75
Cc1ccc([N+](=O)[O-])cc1N=Nc1c(C)[nH]n(C(N)=S)c1=O	-	-	43.2	-	-	-	34.0	.
CCNS(=O)(=O)c1ccc(NC(=O)c2ccc(Cn3cc([N+](=O)[O-])cn3)o2)cc1	-	-	47.0	-	-	-	-	.
O=C(COc1ccc([N+](=O)[O-])cc1)N1CCN(c2nnc(-c3ccccc3)c3ccccc23)CC1	-	-	-	-	-	-	.	.
COc1ccccc1C(=O)N/C(=C\c1ccc(Br)cc1)C(=O)N1CCCC1	-	-	-	-	.	?	.	.
Cc1cccc(OC(C)C(=O)Nc2ccc3c(c2)OCCO3)c1 (stereo not drawn)	.	.	.	.	-	.	.	.
Cc1ccccc1C(=O)N/N=C/c1ccc([N+](=O)[O-])s1	-	-	52	76	-	-	47	66
Cc1ccc(S(=O)(=O)N2CCN(C(=O)COC(=O)/C=C/c3ccc(OC(F)F)cc3)CC2)cc1	.	.	.	.	-	.	.	.
O=C(NCCCC1CCCC1)C1CCC(=O)N(Cc2ccc(Cl)cc2)C1 (stereo not drawn)	-	-	-	-	-	-	.	.
O=[N+]([O-])c1cc2oc3c(c2c(C=NCc2ccccc2)c1O)CCCC3	-	-	54	77	-	-	-	-
Cc1ccc(NC(=O)ON=C2CCCC2)cc1	-	-	54	53	-	-	68	47
CCC(C)Nc1ccc(NC(C)CC)cc1 (stereo not drawn)	-	.	61	80	+	.	69	82
Cc1ccc(NN2C(=O)C=C(c3ccc(Cl)cc3)C2=O)cc1	-	-	73	68	120	-	59	-
Cc1ccc(/C(N)=N/OC(=O)c2ccc(C)cc2Cl)cc1	-	-	82	80	-	-	89	-
Cc1ccc2c(c1)C(=O)C(=O)N2CCCOc1ccccc1C	-	-	-	-	-	-	.	.
Oc1ccccc1N=Nc1nc(-c2ccccc2)c(-c2ccccc2)[nH]1	-	114	56	53	106	-	57	62
O=Cc1cn(-c2ccccc2)nc1-c1ccncc1	-	-	47	56	.	-	38	47
COc1ccc(N=N/C(=C\O)C(=O)c2cccs2)cc1	-	-	55	76	-	-	58	65
Cc1nn(CCCC(=O)NCCCN2CCN(C)CC2)c(=O)c2c1sc1ccccc12	-	-	-	-	-	-	.	.
O=C(CNC(=O)c1ccccc1F)N/N=C\C=C\c1ccccc1	-	-	-	-	-	-	.	.
COc1ccc(N=C(C)C2=C(O)c3ccccc3C2=O)cc1	-	-	62	58	-	-	-	68
O=C(CNC(=O)c1ccc(F)cc1)NCc1ccc(S(=O)(=O)N2CCOCC2)cc1	-	.	-	-	.	.	.	.
COc1ccc(C(=O)N2CCCc3ccccc32)cc1	-	-	-	-	-	-	.	.
CCc1noc(C)c1C(=O)Nc1cc(S(=O)(=O)N2CCOCC2)ccc1OC(C)C	-	-	-	-	.	-	.	.
N/C(=N\OC(=O)c1ccc(Cl)cc1Cl)c1ccc(Cl)cc1	-	-	79	82	-	-	85	67
c1ccc2sc(Nc3nc4cc5c(cc4s3)OCO5)nc2c1	-	-	-	-	-	-	.	.

Screens from PubChem.
